Over roughly 33,000 sequences, “e-score” has its median near -0.038; the highest 2% begin near 0.33. The full list was thinned out, with the highest values kept by preference.

The experiment deals with T1, GST-Rok-C97-191 (Bacillus subtilis subsp. subtilis str. …, UniProt O34857 97-191).
T1 sequence: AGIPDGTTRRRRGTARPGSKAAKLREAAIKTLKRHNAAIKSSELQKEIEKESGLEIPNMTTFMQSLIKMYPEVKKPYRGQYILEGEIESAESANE
The experiment in a line: protein binding microarray; Rok is a gene silencer of Bacillus subtilis; high values mean tight binding. The following applies: protein: recombinant; tags: GST (pTH5325, pDEST15-Magic modified); dsDNA, one strand shown. In short, it runs like this:
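Every oligonucleotide joins a 25-mer constant primer to a 35-mer variable part drawn from a de Bruijn sequence of order 10, so each non-palindromic 8-mer appears at least 32 times and each palindromic 8-mer 16 times. The preference for every 8-mer is reported as a unitless, rank-based enrichment score (E-score). This score spans 0.5 for the most favored 8-mer to −0.5 for the most disfavored.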
Turning to ATATGTTC, the binding signal is 0.238 E-score.

Take GAGCTACA: the binding signal was 0.151 E-score.

Regarding ACAAACCG, the binding signal is -0.027 E-score.

Regarding GATATCCA, the binding signal stood at 0.0457 E-score.

On to CTAGTACC, for which the binding signal worked out at 0.244 E-score.

As to ATAATTAG, the binding signal turned out to be 0.354 E-score.

As for ACGGAAAG, the binding signal is -0.117 E-score.

Consider AAATTACC, for which the binding signal worked out at 0.365 E-score.

Regarding CATTCTAA, the binding signal was determined as 0.12 E-score.

On to AACTAGTT, for which the binding signal stood at 0.439 E-score.

As for CACATTAG, the binding signal amounted to 0.175 E-score.

Regarding CAACTATA, the binding signal is 0.277 E-score.

In the case of AAACTACG, the binding signal was determined as 0.387 E-score.

AGTACAAT: the binding signal was 0.269 E-score.

AACCGGTT: the binding signal worked out at 0.0733 E-score.

TAACTACA: the binding signal stood at 0.423 E-score.

As for TCTACCCA, the binding signal was 0.234 E-score.

As for CGTTCTAG, the binding signal is 0.22 E-score.

On to GTAAACGA, for which the binding signal is -0.119 E-score.

In the case of AGCGGTAT, the binding signal came out at 0.237 E-score.

Consider CGTTTCTC, for which the binding signal amounted to -0.0794 E-score.

Regarding AATATGTG, the binding signal came to 0.199 E-score.

Turning to AGTCAGTA, the binding signal is 0.149 E-score.

For the sequence AAGTAGTC, the binding signal stood at 0.226 E-score.

For the sequence GGACTTTA, the binding signal came to -0.19 E-score.

In the case of CCTACAGA, the binding signal was 0.064 E-score.

For the sequence GATGCAGC, the binding signal is -0.0978 E-score.

With AACAGCTC, the binding signal was 0.087 E-score.

In the case of CCTATTAG, the binding signal was 0.16 E-score.

For the sequence ACACTGGT, the binding signal came out at 0.0216 E-score.

On to AAAGTAGA, for which the binding signal worked out at 0.298 E-score.

On to CCATATAG, for which the binding signal amounted to 0.129 E-score.

On to TAATTATA, for which the binding signal was found to be 0.386 E-score.

For CGAGCCTA, the binding signal came to -0.0633 E-score.

As for CGAGTAGC, the binding signal came out at -0.0476 E-score.

Regarding AACGCCAG, the binding signal is -0.0768 E-score.

As for CAACGAAA, the binding signal stood at 0.00998 E-score.

Turning to AATAGTCG, the binding signal was -0.0896 E-score.

On to GATAGCGA, for which the binding signal is 0.0913 E-score.

On to ACGGGTAG, for which the binding signal amounted to 0.0714 E-score.

For GATAACGA, the binding signal was 0.0698 E-score.

Regarding AGTTCTAA, the binding signal came to 0.142 E-score.

For the sequence CGAAAATA, the binding signal was 0.204 E-score.

Turning to AATAAAAT, the binding signal amounted to 0.33 E-score.

As to CAAGGGCC, the binding signal amounted to -0.186 E-score.

Regarding CTAACTAC, the binding signal was determined as 0.348 E-score.

AAAACTGT: the binding signal is 0.0809 E-score.

Take GCCATTGA: the binding signal is -0.0503 E-score.

For the origin of these results see publication PMC6212790, “How bacterial xenogeneic silencer rok distinguishes foreign from self DNA in its resident genome”.
